D2 antagonist = antagonizes the human D2 dopamine receptor; P14416; HEK293 TREx D2 cells, calcium flux, dopamine EC80; inhibition, % at 10 µM; 2% of 340,000 active; in the data active = inhibition above about 30%; inactive = below that, where a call was filed; note: 0% is about no effect
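Inhibition of EC80 dopamine-driven calcium flux, recorded kinetically, defines activity here; cells are a tetracycline-induced HEK293 T-REx line expressing force-coupled D2.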
D2 ag-1 = activates the human D2 dopamine receptor | P14416 | HEK293 T-REx D2 cells, calcium flux agonist mode | activation, % at 2 µM | 0.53% of 340,000 active;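 active = activation over 3 SD above normal in the single-dose calcium agonist read, cut at about 30% in these data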; note: 0% is about no effect
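Agonism scored from kinetic calcium signal (1 read/sec, 180 s) following compound pin transfer, after a 10 s baseline. Cells: HEK293 Trex line expressing inducible D2 receptor coupled to calcium, dye-loaded after overnight culture at 30 C.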
D2 PAM-1 = D2 dopamine receptor (human) potentiation. P14416. HEK293 T-REx D2, calcium flux, EC20 dopamine potentiation. potentiation, % at 10 µM. 0.34% of 340,000 active. AID 485347;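 active = potentiation over 3 SD above the plate norm, cut at about 30% in these data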; note: 0% is about no effect
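Using a no-wash calcium dye in inducible, force-coupled HEK293 Trex cells expressing D2, we tracked fluorescence each second for 180 s after compound, then for 180 s after EC20 dopamine to detect augmented signalling.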
D2 PAM-2 = potentiates the human D2 dopamine receptor allosterically. DiscoveRx D2 beta-arrestin cells, luminescence, 90 min; 100% = 57 uM dopamine signal. potentiation, % (test concentration not listed). 0.23% of 360,000 active. AID 624464; in the data active = potentiation above about 50%; inconclusive = mostly about 30% to 49%
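PathHunter D2 cells, attached overnight at 37 deg C, received compound in DMSO plus dopamine at EC20 (50 nM final) for 90 min at 37 deg C. Beta-arrestin recruitment was read as luminescence after 1 h with detection reagent at ambient temperature.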
D2 ag-2 = human D2 receptor agonism in beta-arrestin assay | DiscoveRx PathHunter D2 beta-arrestin, luminescence, 90 min; 100% = 57 uM dopamine signal | AID 624465 | activation, % (test concentration not listed) | 0.084% of 360,000 active; in the data active = activation above about 40%; inconclusive = between about 15% and that limit
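Agonist mode: compounds alone added to overnight-plated D2 PathHunter cells for 90 min at 37 C, with 57 uM final dopamine (EC100) defining full response. Beta-arrestin recruitment detected by chemiluminescent reagent, read after 1 h at ambient temperature.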
D3 ag = D3 receptor agonism confirmed, beta-arrestin readout; shares compounds with D2 ag-1; DiscoveRx D3 beta-arrestin cells, luminescence, 90 min; Potency, µM (highest dose often 76.9 µM), inactives show at the highest dose activation, most hits filed as activators; 4% of 2,300 active; AID 720506;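 note: potency is the fitted concentration of half-maximal effect; 100% = dopamine control response; nearly all actives have a fitted effect of over 70% in size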
Target sequence (P35462 whole entry, looked up): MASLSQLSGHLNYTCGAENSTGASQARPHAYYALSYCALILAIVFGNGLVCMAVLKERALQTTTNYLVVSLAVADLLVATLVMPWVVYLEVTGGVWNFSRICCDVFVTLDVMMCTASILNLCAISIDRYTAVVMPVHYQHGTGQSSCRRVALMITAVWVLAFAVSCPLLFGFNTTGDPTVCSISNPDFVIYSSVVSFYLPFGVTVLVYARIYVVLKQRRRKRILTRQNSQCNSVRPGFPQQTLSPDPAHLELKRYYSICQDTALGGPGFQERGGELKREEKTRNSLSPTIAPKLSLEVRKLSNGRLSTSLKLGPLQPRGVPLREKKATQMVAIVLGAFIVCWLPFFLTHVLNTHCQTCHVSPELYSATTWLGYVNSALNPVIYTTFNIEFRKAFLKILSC
D2 ag-3 = activates human D2 dopamine receptor in D3 counterscreen; 5.9% of 2,300 active; shares compounds with D2 ag-1; DiscoveRx PathHunter D2 beta-arrestin, luminescence, 90 min; response scale: percent relative to full dopamine signal; Potency, µM (highest dose often 76.9 µM), for inactives: at the highest dose activation, hits mostly activators; AID 720507; note: potency is the fitted concentration of half-maximal effect; % of control where 0% means no effect; nearly all actives have a fitted effect of over 70% in size
The depositor's hits bear a star; ? = inconclusive; . = not tested or not shown. Hits are enriched below; roughly 2.4% of the tested compounds scored in any of these assays. Unless noted, calls come from the whole dose curve; as a rule, active = well fitted activation curve with a large enough effect; inconclusive = small, poorly fitted or top-dose-only effect; inactive = flat fitted curve, though single readings scatter.

SMILES	D2 antagonist	D2 ag-1	D2 PAM-1	D2 PAM-2	D2 ag-2	D3 ag	D2 ag-3
CC(=O)Nc1ccc(/C=N/N2C(=O)NC(C)(c3ccc(OC(F)F)cc3)C2=O)cc1 (configuration not stated)	47*	37*	-14	-14	-2	-8%	-4%
Cn1c(N2CCN(c3ccccn3)CC2)nc2c1c(=O)n(Cc1ccc(Cl)cc1)c(=O)n2C	49*	47*	-10	-7	5	18%	?
O=C(c1cccs1)N1CCN(Cc2cccnc2)CC1	59*	60*	-6	14	?	-1%	?
COc1ccc2c(c1)OC[C@H]1[C@H]2N2C(=O)CN(C)C(=O)[C@@]2(C)[C@H]1c1ccccc1	-3	1	11	-5	0	-5%	-1%
CCOc1ccc(OCC)c(NC(=O)CCc2c(C)nc3c(c2C)c(=O)n(C)c(=O)n3C)c1	.	0	-2	.	.	.	.
CC(=O)N(Cc1ccco1)C1(C(=O)NC2CCCCC2)CCCCC1	.	.	.	-6	-3	.	.
Cc1ccc(CSCC(=O)N2CCN(Cc3ccc4c(c3)OCO4)CC2)cc1	15	45*	-13	-11	2	-11%	4%
CC(=O)[C@@]1(O)CC[C@H]2[C@@H]3CCC4=CC(=O)CC[C@]4(C)[C@H]3[C@@H](O)C[C@@]21C	22	-1	-8	9	-5	.	.
O=C(CCNC(=O)c1ccc(Cl)cc1)NCCCN1CCOCC1	-18	0	-10	-1	-3	-6%	-5%
CCc1ccc(-n2nc3ccc(NC(=O)COc4ccc(OC)cc4)cc3n2)cc1	.	2	-7	.	.	.	.
CCOc1cc(N2CCOCC2)c(OCC)cc1NC(=O)CSc1ncccn1	-9	-1	12	1	3	.	.
CCCCN(CCCC)CCNC(=O)Cn1nc(CC)n2c(cc3sc(C)cc32)c1=O	.	0	-20	.	.	.	.
O=C(Cn1c2ncccc2c(=O)n1-c1ccccc1)NCc1ccccc1Cl	.	0	2	.	.	.	.
O=c1c2c(nc3cc(-c4ccccc4)[nH]n13)CCC2	-19	0	-4	-9	1	.	.
CCOc1ccc(-n2c(-c3ccc(Br)cc3)cc3c2CC(C)(C)CC3=O)cc1	.	0	1	.	.	.	.
Cn1c2ccccc2c(=O)c2c(=O)n(C3CCCCCC3)c(C3CCCCC3)nc21	-6	40*	-10	-11	-3	-12%	-1%
COc1ccc(/C(C)=N/NC(=O)c2nnn(-c3nonc3N)c2-c2cccs2)cc1	-8	3	15	-9	-5	0%	-4%
Cc1cc(C(=O)N/N=C/c2cccc3ccccc23)c(C)o1	8	0	18	-6	0	.	.
Cc1cc(C(=O)OCC(=O)NCc2ccccc2)c2ccccc2n1	.	.	.	-22	7	.	.
Cc1oc2ncn(CC(C)C)c(=O)c2c1C(=O)NCCCN1CCC(C)CC1	.	0	-16	.	.	.	.
CCOC(=O)c1cnn(CCOC(=O)c2ccc(F)cc2)c1NC(=O)c1ccc(F)cc1	-5	0	-1	3	1	.	.
Cn1c(Cc2ccccc2)nnc1SCC(=O)NC1CC1	-10	0	-1	-3	2	.	.
CC1CCN(S(=O)(=O)c2ccc3c(c2)CCN3C(=O)CCC(=O)O)CC1	10	0	-5	-8	-1	.	.
CCC(C(=O)N1CCN(Cc2ccc3c(c2)OCO3)CC1)n1c(=O)[nH]c2ccccc2c1=O (configuration not stated)	3	46*	-9	-9	-9	-3%	5%
CC(C)(C)C(=O)NC(=S)NNC(=O)c1sc2ccccc2c1Cl	57*	146*	9	-9	-11	-26%	-12%
SMILES	D2 antagonist	D2 ag-1	D2 PAM-1	D2 PAM-2	D2 ag-2	D3 ag	D2 ag-3
CCOc1ccccc1NC(=O)CCNS(=O)(=O)c1cccc2nonc12	-19	1	0	-9	-5	.	.
O=S(=O)(NC1CCN(S(=O)(=O)c2c(F)cccc2F)C1)c1ccc2c(c1)OCCO2 (configuration not stated)	-9	0	-2	.	.	13%	10%
CCOC(=O)c1ccc(NC(=O)CSc2nc(-c3cccs3)cc(C(F)(F)F)c2C#N)cc1	.	.	-11	.	.	.	.
CN=c1scc(-c2cccs2)n1/N=C/c1ccc(O)c(O)c1O	89*	66*	-22	109*	182*	25µM*	14µM*
O=C(Nc1ccccc1)/C(=C/c1ccc(O)cc1)NC(=O)c1ccco1	-2	0	8	-1	4	.	.
O=C(c1ccc(F)cc1)N1CCCC(N2CCN(Cc3ccc4c(c3)OCO4)CC2)C1 (configuration not stated)	-32	4	-13	-24	-4	.	.
O=C(O)CCSc1ccc([N+](=O)[O-])cc1[N+](=O)[O-]	.	.	-4	2	14	?	6%
CC(C)(C)c1cc(CCC(=O)NNC(=S)NC(=O)c2ccccc2)cc(C(C)(C)C)c1O	.	.	.	-15	-14	0%	-10%
CN(c1ccc(C(=O)NCC2CCCO2)cc1)S(=O)(=O)c1ccc(Cl)cc1 (configuration not stated)	.	.	.	-13	0	.	.
CCCN(CCC)CCCNS(=O)(=O)c1cc(Br)cc2c1N(C(C)=O)CC2	26	59*	-16	-33	7	23%	21%
CCOC(=O)/C=C/[C@H]1CC(c2ccccc2)(c2ccccc2)CO1	-3	-1	4	2	-1	-3%	-1%
CC(C)CNC(=O)CN(C1CCCCC1)S(=O)(=O)c1ccccc1	25	0	-8	-2	-3	-7%	-2%
COc1cc(NC(=O)Cn2c(=O)n(CC(=O)NCCc3ccc(OC)c(OC)c3)c(=O)c3sccc32)cc(OC)c1	.	0	-6	.	.	.	.
COC(=O)C(N)Cc1ccc(O)c(O)c1 (configuration not stated)	-4	41*	-5	26	8	26%	21%
CCCS(=O)(=O)N1CCC(C(=O)NC2CCCCC2C)CC1 (configuration not stated)	10	1	-1	-23	-5	-15%	-3%
COc1ccc(CCC(=O)OCC(=O)N2CCN(S(=O)(=O)c3ccc(C)cc3C)CC2)cc1	16	0	6	-35	-7	2%	-1%
Cc1ccc(-n2nnnc2SCC(=O)c2c(N)n(C3CC3)c(=O)[nH]c2=O)c(C)c1	-8	1	0	1	0	6%	-3%
CCOC(=O)[C@@H]1[C@H]2COc3ccc(Br)cc3[C@@H]2N2C(=O)N(c3ccc(Br)cc3)C(=O)[C@]12C	9	32*	-19	-1	-4	-1%	7%

Screens: PubChem BioAssay, National Center for Advancing Translational Sciences (NCATS)
